From PubChem BioAssay AID1851 (National Center for Advancing Translational Sciences (NCATS), 2009)
Out of some 16,000 compounds screened, about 5,800 (36%) were called active. Another 23% or so got no clear call; they are omitted. Calls follow the shape of the dose curve; as a rule, active = well fitted curve in the direction sought with a large enough effect; inconclusive = small, poorly fitted or top-dose-only effect, or effect the other way; inactive = no such curve, though single readings can be large or run the other way. Some of the results follow.

biological target: Cytochrome P450 2C19 (Homo sapiens) (UniProt P33261); assay: Cytochrome panel assay with activity outcomes; details: recombinant CYP, pro-luciferin dealkylation, luminescence, p450-cyp2c19; series mostly up to 57.1 µM
% is scaled to controls: 0 for no effect and ±100 for the full control effect.

Sequence of Cytochrome P450 2C19 (Homo sapiens) (P33261 whole entry, looked up): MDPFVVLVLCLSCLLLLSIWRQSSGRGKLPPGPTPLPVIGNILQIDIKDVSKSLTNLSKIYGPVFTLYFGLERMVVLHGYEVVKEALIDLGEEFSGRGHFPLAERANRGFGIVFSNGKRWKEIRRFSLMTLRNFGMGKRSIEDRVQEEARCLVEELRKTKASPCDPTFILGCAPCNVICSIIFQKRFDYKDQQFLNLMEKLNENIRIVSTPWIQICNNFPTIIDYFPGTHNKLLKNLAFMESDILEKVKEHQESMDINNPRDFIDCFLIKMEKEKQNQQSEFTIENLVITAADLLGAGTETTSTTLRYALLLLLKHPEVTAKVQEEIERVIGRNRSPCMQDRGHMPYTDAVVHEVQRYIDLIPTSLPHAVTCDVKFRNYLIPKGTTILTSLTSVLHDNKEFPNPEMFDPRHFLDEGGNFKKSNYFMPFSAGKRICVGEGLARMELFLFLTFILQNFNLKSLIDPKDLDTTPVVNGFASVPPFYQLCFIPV

| SMILES | AC50 | activity, negative = inhibition |
| --- | --- | --- |
| Cc1nc(N=Nc2ccc(S(=O)(=O)O)cc2S(=O)(=O)O)c(COP(=O)(O)O)c(C=O)c1O | inactive | – |
| CC(C(=O)Nc1cccnc1)N1C(=O)C2C3C=CC(C3)C2C1=O (centres undefined) | inactive | – |
| COc1cc2c(cc1OC)C(C(=O)Nc1ccccn1)C(c1cccnc1)N(C)C2=O (centres undefined) | inactive | – |
| C=CC[C@@H]1C=C[C@H](O/N=C(\C)CCN2CCCCc3nc(C)c(C)cc32)[C@H](CO)O1 | – | 21.2% [at 11.4 µM] (inactive) |
| CCN1CCC[C@@H](OC(=O)C(c2ccccc2)c2ccccc2)C1 | – | -20.1% [at 25.6 µM] (inactive) |
| Cc1nc(S(=O)(=O)N(C)c2ccccc2)c(C#N)c(C)c1Cl | 6.31 µM (active) | – |
| CCOc1ccc(-n2ccnc2SCC(=O)Nc2nnc(C)s2)cc1 | inactive | – |
| [Cu].[O-]/N=C1/C(=[OH+])Nc2ccccc21.[O-]Nc1c(O)[nH]c2ccccc12 | – | 2.58% [at 11.4 µM] (inactive) |
| CC1=C(C(=O)N2CCCCCC2)C2(CCC(C)CC2)OC1=O (centres undefined) | 10 µM (active) | – |
| O=C1OC(OC2CCCCC2)(c2ccccc2)c2ccccc21 (centres undefined) | 7.94 µM (active) | – |
| Cc1noc(C)c1C(=O)N1CCC2(CCCN(Cc3nccs3)C2)CC1 | inactive | – |
| N/C(CC/C(N)=N/O)=N\O | – | 20.3% [at 11.4 µM] (inactive) |
| CC(C)CN1CCC2(CC1)CCN(C(=O)c1ccncc1)CC2 | inactive | – |
| Cc1[nH]c2ccccc2c1-c1cc(-c2cc(-c3c(C)[nH]c4ccccc34)on2)no1 | – | 0.833% [at 11.4 µM] (inactive) |
| c1cc2c(cc1C(N1CCNCC1)N1CCNCC1)OCO2 | – | 14.2% [at 11.4 µM] (inactive) |
| O=C(COc1ccc(Cl)cc1)NCCC1=CCCCC1 | 3.98 µM (active) | – |
| Cc1ccc(NC(=O)CN2CCC(NC(=O)Cc3ccccc3)CC2)cc1C | 0.0178 µM (active) | – |
| O=S(=O)(c1ccccc1)c1cnc(-c2cccnc2)nc1-c1ccc(Cl)cc1Cl | 5.01 µM (active) | – |
| Cn1nccc1C(=O)Nc1ccc(Cl)cc1 | 31.6 µM (active) | – |
| COc1ccc(-c2ccc(/C=C3\C(=O)N(c4ccccc4)N=C3c3ccccc3)o2)c([N+](=O)[O-])c1 | 2.51 µM (active) | – |
| Cc1ccc(S(=O)(=O)NCc2ccccc2)cc1 | inactive | – |
| CCN(CC)C[C@@H](O)CN1CCCCc2nc(C)c(C)cc21 | – | 32.1% [at 11.4 µM] (inactive) |
| CC1(O)c2ccccc2C(=O)N1CCc1ccccc1F (centres undefined) | 0.251 µM (active) | – |
| CC1=CC(C)(C)Nc2ccc(CSc3ccccc3)cc21 | 0.316 µM (active) | – |
| C[N+]1(CC(=O)OCCCc2ccccc2)CCOCC1 | inactive | – |

| SMILES | AC50 | activity, negative = inhibition |
| --- | --- | --- |
| O=C(O)C[C@@H](C(=O)O)C1c2ccccc2-c2ccccc21 | – | 26.9% [at 11.4 µM] (inactive) |
| CCOc1cc(/C=C2/NC(=O)N(CC(=O)Nc3cccc(C)c3)C2=O)ccc1OC | inactive | – |
| Cc1ccc(-c2nnc(-c3ccc(NC(=O)c4cccs4)cc3)o2)cc1 | 6.31 µM (active) | – |
| C=CCn1c(SC(C)C(=O)NCc2ccc3c(c2)OCO3)nc2scc(-c3ccccc3)c2c1=O (centres undefined) | 2 µM (active) | – |
| Cc1cc(C)c(-c2cc([C@H](C)O/N=C3/[C@H]4OC4[C@@H](O)[C@H]4[C@H]3CCn3c(=O)n(-c5ccccc5)c(=O)n34)on2)c(C)c1 (some centres undefined) | – | -40% [at 11.4 µM] (inactive) |
| CC[C@@]12CCCN3CCc4c(n(c5ccccc45)[C@](O)(C(=O)OC)C1)[C@H]32 | inactive | – |
| Fc1ccc(COc2ccc(Br)cc2CNCc2ccncc2)cc1 | 0.1 µM (active) | – |
| c1cncc(CNc2ccnc(-c3ccc4c(c3)OCO4)n2)c1 | 5.01 µM (active) | – |
| COc1ccccc1CCn1c(=O)c(-c2cc(F)cc(F)c2)nc2cncnc21 | 1.58 µM (active) | – |
| CCOC(=O)c1c(C)n(C)c2ccc(OC(=O)c3ccco3)cc12 | 5.01 µM (active) | – |
| COc1ccc(C(OCCN2CCC[C@@H](C(=O)O)C2)(c2ccc(OC)cc2)c2ccc(OC)cc2)cc1 | inactive | – |
| COc1cc2nc(N3CCN(C(=O)[C@@H]4CCCO4)CC3)nc(N)c2cc1OC | – | 20.7% [at 25.6 µM] (inactive) |
| CCOc1cc2[nH]c(=O)n(CCCC(=O)NCc3ccc(OC)cc3)c(=O)c2cc1OCC | inactive | – |
| CCc1ccc2[nH]c(O)c(N=Nc3nc(-c4ccccc4)cs3)c2c1 | 15.8 µM (active) | – |
| CC(=O)N[C@@H](Cc1c[nH]c2ccccc12)C(=O)OCc1cc(C(F)(F)F)cc(C(F)(F)F)c1 | inactive | – |
| N=C(N)SCCc1cnc[nH]1 | inactive | – |
| COC(=O)N1CCC2(CCCN(C(=O)Nc3cccc(F)c3)C2)CC1 | inactive | – |
| Cc1ccc(-c2ccc(/C=N\NC(=O)c3cc4c(ccc5ccccc54)o3)o2)cc1[N+](=O)[O-] | inactive | – |
| COc1cc(/C=C2/C(=N)N3C=CSC3=NC2=O)ccc1OCCCOc1ccccc1C | 7.94 µM (active) | – |
| C=CCn1c(C(C)NC(=O)c2ccccc2)n[nH]c1=S (centres undefined) | 5.01 µM (active) | – |
| CCC(=O)n1nc(-c2ccc(OC)cc2)nc1N | 10 µM (active) | – |
| COc1ccccc1-n1c(SCC(=O)N2CCCC2)nc2cccnc21 | inactive | – |
| CN(Cc1ccco1)c1ncncc1-c1cccc(C#N)c1 | 20 µM (active) | – |
| COC(=O)c1ccccc1N/C=C1\CCc2c(c(C)nn2-c2ccccn2)C1=O | 1.26 µM (active) | – |
| COC(=O)[C@H]1C[C@@H]1[C@H](NC(=O)c1ccccc1)c1ccccc1 | 7.94 µM (active) | – |

| SMILES | AC50 | activity, negative = inhibition |
| --- | --- | --- |
| Cn1c(=O)n(CC#N)c2ccccc21 | inactive | – |
| CCn1c2ccccc2c2nnc(NCCCO)nc21 | – | 5.92% [at 11.4 µM] (inactive) |
| OCCN1CCN(C(=S)c2ccc(Br)cc2)CC1 | 4.47 µM (active) | – |
| O=C(CN1CCN(S(=O)(=O)c2ccc(F)cc2)CC1)Nc1ccc(Cl)c(C(F)(F)F)c1 | 7.94 µM (active) | – |
| Cc1n[nH]c(=O)nc1NCc1ccccc1Cl | 28.2 µM (active) | – |
| Cc1c(NC(=S)/C=C2\N(C)c3ccccc3C2(C)C)c(=O)n(-c2ccccc2)n1C | 14.1 µM (active) | – |
| O=C(O)c1cc(S(=O)(=O)NCC2CCCO2)ccc1Cl (centres undefined) | inactive | – |
| COc1cccc(-c2cncnc2NCc2cccnc2)c1 | 0.316 µM (active) | – |
| O=C1COC(c2ccccc2O)=NN1CCCN1CCCC1 | – | 43.2% [at 11.4 µM] (inactive) |
| O=S(=O)(c1ccccc1)N1CCC[C@@]2(CCN(c3ccncc3)C2)C1 | 0.398 µM (active) | – |
| O=C(N/N=C/c1cccc(Oc2ccccc2)c1)c1cccc(Br)c1 | 2.24 µM (active) | – |
| COc1ccc(CNc2cc(-c3ccccc3OC)ncn2)c(OC)c1 | 2 µM (active) | – |
| CCn1c(SCC(=O)NC(=O)NCc2ccco2)nnc1-c1cccs1 | 14.1 µM (active) | – |
| O=C(O)c1cc(=O)c2c(OCC(O)COc3cccc4oc(C(=O)O)cc(=O)c34)cccc2o1 | – | -4.86% [at 25.6 µM] (inactive) |
| C[C@@]1(C(NC(=O)Cc2ccc(C(F)(F)F)cc2)c2ccc(-c3ccccc3)cc2)C[C@H]1C1CCCCC1 (some centres undefined) | inactive | – |
| Cc1ccc(N(CCC#N)C(=O)CSc2ccc3c(c2)OCCO3)cc1 | 2 µM (active) | – |
| O=C(Nc1cccc2ccccc12)c1cn(-c2ccccc2)nc1-c1cccs1 | 6.31 µM (active) | – |
| C=CCSC[C@@H]1Nc2cc(Cl)c(S(N)(=O)=O)cc2S(=O)(=O)N1 | – | 7.79% [at 25.6 µM] (inactive) |
| Cc1ccccc1NC(=O)/C(=C/c1ccccc1)c1ccccc1 | 10 µM (active) | – |
| O=C(c1ccc([N+](=O)[O-])cc1)[C@@H](Br)[C@@H](Br)c1ccnc2ccccc12 | 1.26 µM (active) | – |
| Clc1ccc(Cl)c(Nc2ccnc(SCc3ccccc3)n2)c1 | 5.01 µM (active) | – |
| Cc1ccc(/C=C2\Sc3ccccc3C2=O)s1 | 1.26 µM (active) | – |
| NNC(=O)CCc1ccc2ccc3ccccc3c2c1 | 0.251 µM (active) | – |
| COC(=O)c1cc(C(=O)c2ccc(Cl)cc2Cl)cn1C | 5.62 µM (active) | – |
| Cc1ccc(NC(=O)/C(=C\c2ccc([N+](=O)[O-])cc2)NC(=O)c2ccccc2)cc1 | 1.41 µM (active) | – |

| SMILES | AC50 | activity, negative = inhibition |
| --- | --- | --- |
| Cc1oc(-c2cccc(Cl)c2)[n+]([O-])c1C | inactive | – |
| Cc1c(-c2ccccc2)oc2c(C(=O)OCCN3CCCCC3)cccc2c1=O | – | 16.9% [at 25.6 µM] (inactive) |
| CC(C)Cn1c(C(C)C)nc([N+](=O)[O-])c1S(=O)(=O)c1ccc(F)cc1 | 5.01 µM (active) | – |
| Cc1cc(-c2cc(-c3ccc(Cl)cc3)nc(N)c2C#N)co1 | 0.282 µM (active) | – |
| CN(C)c1ncc2nc(-c3ccc(Cl)cc3)c(=O)n(C)c2n1 | inactive | – |
| Cc1nc2c(C(=O)N3CCOCC3)cnn2c(C)c1Cc1ccc(Cl)cc1 | 2.24 µM (active) | – |
| Cc1ccc(NS(=O)(=O)c2cc(C(=O)N3CCc4ccccc4C3)ccc2Cl)cc1 | 1.58 µM (active) | – |
| CCn1c(SCC(=O)c2ccc3ccccc3c2)nnc1-c1cccs1 | 0.708 µM (active) | – |
| Cc1ccc(C)n1N1C(=O)/C(=C\c2ccc(Cl)cc2)SC1=S | 7.94 µM (active) | – |
| O=C(Nc1cccc2ccccc12)/C(=C/c1ccc([N+](=O)[O-])cc1)NC(=O)c1ccccc1 | 7.94 µM (active) | – |
| Cc1cnc(CNc2nc(-c3ccccc3C)nc3ccccc23)cn1 | inactive | – |
| CN=C(NC#N)NCCSC[C@H]1N=CN=C1C | inactive | – |
| O=C(Nc1cccc2ncccc12)c1cccc(F)c1 | inactive | – |
| Cc1ccc2oc(-c3cccc(NC(=S)NC(=O)/C=C/c4ccco4)c3)nc2c1 | 6.31 µM (active) | – |
| O=C1c2ccccc2C(=O)C1c1ccccc1 | inactive | – |
| N#Cc1nc(COc2ccccc2Cl)oc1NCc1ccco1 | 2.24 µM (active) | – |
| COc1cc(C=O)ccc1OCCOCCOc1ccccc1Cl | 1.26 µM (active) | – |
| C[C@@]1(C(=O)O)CCC[C@@H]1C(=O)O | – | 40% [at 11.4 µM] (inactive) |
| O=C(CSc1nc2ccc([N+](=O)[O-])cc2s1)c1ccc2ccccc2c1 | – | -43.1% [at 11.4 µM] (inactive) |
| NCCNC(=O)c1ccc(Cl)cc1 | inactive | – |
| Cc1cc(C)c(C(N)=O)c(SCC(=O)c2ccc(Cl)cc2)n1 | 8.91 µM (active) | – |
| O=C(NCc1ccccc1)c1onc(CSc2ccc(F)cc2)c1C(=O)NCCCN1CCOCC1 | 12.6 µM (active) | – |
| CCCCSc1nnc(-c2ccc(C)cc2)n1C | 14.1 µM (active) | – |
| NC(=O)c1cc[n+](CC2=C(C(=O)O)N3C(=O)[C@@H](NC(=O)[C@H](c4ccccc4)S(=O)(=O)[O-])[C@@H]3SC2)cc1 | inactive | – |
